We go through four molecules from ChEMBL document CHEMBL1961873, “Compounds: GSK PKIS; Assays: Nanosyn kinase panel” (2012).

The target in experiment [1] is High affinity nerve growth factor receptor (Homo sapiens) (UniProt P04629). To be noted: at 1 µM.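 Note: each value is the mean percent inhibition of TRKA.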
Experiment [2] has as its target BDNF/NT-3 growth factors receptor (Homo sapiens) (UniProt Q16620). To be noted: at 0.1 µM.
The target is the same in experiment [3]. To be noted: at 1 µM.
The target of experiment [4] is NT-3 growth factor receptor (Homo sapiens) (UniProt Q16288). The following applies: at 0.1 µM.
Chain of NT-3 growth factor receptor (Homo sapiens) (Q16288 32-839 limits assumed): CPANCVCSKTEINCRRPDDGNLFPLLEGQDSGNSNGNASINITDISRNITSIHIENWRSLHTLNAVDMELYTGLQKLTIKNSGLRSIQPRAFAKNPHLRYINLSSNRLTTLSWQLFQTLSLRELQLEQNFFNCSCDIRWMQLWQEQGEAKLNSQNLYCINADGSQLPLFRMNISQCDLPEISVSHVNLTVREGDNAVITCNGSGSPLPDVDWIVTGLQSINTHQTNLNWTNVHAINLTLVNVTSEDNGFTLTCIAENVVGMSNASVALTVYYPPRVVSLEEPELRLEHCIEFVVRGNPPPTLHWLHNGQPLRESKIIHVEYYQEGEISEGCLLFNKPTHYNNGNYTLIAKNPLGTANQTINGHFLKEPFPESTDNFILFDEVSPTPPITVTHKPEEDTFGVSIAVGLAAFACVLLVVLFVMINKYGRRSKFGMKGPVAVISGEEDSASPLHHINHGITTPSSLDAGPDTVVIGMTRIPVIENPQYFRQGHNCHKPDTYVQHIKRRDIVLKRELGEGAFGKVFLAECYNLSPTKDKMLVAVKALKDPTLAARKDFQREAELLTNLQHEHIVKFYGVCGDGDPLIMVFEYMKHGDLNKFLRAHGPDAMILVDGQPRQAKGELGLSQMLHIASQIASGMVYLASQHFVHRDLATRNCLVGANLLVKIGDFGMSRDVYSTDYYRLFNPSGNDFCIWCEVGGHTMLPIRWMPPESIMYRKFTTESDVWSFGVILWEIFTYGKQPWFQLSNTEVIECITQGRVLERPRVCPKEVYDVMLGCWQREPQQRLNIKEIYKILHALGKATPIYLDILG
The target is the same in experiment [5]. The following applies: at 1 µM.
Experiment [6] addresses T1, Tyrosine-protein kinase TXK (Homo sapiens) (UniProt P42681).
T1 sequence (whole entry): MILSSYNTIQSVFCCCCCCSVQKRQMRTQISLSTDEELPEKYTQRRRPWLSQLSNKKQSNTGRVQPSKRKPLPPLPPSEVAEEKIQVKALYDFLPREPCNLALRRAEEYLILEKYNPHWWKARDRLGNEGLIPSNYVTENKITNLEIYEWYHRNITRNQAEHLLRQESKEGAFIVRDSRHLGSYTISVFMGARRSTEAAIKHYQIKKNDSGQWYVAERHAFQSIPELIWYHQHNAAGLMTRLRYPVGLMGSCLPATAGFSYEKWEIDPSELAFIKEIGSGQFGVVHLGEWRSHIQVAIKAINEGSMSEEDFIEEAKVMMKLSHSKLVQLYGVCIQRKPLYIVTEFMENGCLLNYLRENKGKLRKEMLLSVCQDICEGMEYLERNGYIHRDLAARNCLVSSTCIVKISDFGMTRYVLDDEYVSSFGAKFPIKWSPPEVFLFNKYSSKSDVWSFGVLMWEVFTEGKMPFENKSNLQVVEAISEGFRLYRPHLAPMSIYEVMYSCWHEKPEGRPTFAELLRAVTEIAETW
To be noted: at 0.1 µM.

The target in experiment [7] is T1, Tyrosine-protein kinase TXK (Homo sapiens). The following applies: at 1 µM.
In experiment [8] the target is Non-receptor tyrosine-protein kinase TYK2 (Homo sapiens) (UniProt P29597). To be noted: at 0.1 µM.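 Note: each value is a mean of the inhibition readings.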
Chain of Non-receptor tyrosine-protein kinase TYK2 (Homo sapiens) (P29597 whole entry): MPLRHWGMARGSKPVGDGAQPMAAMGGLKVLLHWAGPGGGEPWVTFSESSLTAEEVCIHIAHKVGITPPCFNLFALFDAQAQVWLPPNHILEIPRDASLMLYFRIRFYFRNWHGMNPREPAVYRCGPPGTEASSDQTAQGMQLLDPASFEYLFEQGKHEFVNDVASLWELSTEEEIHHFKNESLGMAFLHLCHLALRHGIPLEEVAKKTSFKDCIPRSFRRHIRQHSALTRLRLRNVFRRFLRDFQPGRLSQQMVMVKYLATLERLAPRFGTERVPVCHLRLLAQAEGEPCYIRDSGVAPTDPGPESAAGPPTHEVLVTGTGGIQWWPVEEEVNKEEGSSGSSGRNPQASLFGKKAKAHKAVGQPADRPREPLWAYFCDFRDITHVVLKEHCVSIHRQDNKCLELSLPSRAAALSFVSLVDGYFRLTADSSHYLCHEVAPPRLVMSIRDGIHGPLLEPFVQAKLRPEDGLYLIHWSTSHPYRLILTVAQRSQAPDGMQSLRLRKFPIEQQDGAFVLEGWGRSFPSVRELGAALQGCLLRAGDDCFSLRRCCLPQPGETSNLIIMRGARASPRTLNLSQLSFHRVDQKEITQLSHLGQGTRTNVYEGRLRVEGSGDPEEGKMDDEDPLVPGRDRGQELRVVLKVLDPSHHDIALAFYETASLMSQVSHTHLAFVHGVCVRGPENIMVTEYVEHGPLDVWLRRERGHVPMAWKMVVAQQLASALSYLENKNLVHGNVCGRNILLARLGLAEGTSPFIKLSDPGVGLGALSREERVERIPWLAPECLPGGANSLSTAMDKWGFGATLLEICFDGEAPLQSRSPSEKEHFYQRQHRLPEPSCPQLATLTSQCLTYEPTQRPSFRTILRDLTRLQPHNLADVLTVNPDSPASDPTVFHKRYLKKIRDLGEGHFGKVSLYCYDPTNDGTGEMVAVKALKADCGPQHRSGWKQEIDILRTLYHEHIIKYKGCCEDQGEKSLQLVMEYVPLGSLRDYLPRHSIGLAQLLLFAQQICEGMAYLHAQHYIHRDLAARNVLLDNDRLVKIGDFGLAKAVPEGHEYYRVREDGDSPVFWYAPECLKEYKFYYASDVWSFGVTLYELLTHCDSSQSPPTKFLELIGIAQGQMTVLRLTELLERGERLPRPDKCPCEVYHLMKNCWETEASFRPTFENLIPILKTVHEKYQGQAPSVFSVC
The target in experiment [9] is T2, Dual specificity protein kinase TTK (Homo sapiens) (UniProt P33981).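 Note: reported figures are mean TTK inhibition at 1 µM.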
T2 sequence (whole entry): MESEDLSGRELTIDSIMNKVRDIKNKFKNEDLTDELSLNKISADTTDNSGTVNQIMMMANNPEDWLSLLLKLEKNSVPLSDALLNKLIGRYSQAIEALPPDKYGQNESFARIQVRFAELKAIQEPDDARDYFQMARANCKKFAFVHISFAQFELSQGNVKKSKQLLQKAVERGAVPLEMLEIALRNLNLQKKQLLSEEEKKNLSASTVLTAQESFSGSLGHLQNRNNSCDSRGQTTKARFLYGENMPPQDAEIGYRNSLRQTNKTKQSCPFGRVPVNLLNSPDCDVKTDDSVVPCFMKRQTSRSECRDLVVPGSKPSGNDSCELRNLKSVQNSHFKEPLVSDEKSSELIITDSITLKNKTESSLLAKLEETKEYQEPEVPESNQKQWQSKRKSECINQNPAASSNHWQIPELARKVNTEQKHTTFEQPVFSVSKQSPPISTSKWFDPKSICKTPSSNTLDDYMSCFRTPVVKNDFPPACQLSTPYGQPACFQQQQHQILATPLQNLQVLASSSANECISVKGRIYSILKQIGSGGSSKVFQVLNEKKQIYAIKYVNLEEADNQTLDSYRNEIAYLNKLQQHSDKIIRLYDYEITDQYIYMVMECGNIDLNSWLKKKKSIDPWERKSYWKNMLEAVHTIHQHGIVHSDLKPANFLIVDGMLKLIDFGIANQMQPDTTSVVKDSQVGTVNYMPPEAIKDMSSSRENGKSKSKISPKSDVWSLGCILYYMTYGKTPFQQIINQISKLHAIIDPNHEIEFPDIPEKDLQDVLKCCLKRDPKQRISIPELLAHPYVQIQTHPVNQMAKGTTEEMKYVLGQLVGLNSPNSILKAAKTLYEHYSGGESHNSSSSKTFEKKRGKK
The following applies: at 1 µM.

Experiment [10] concerns the target T3, Aurora kinase A (Homo sapiens) (UniProt O14965).
T3 sequence (whole entry): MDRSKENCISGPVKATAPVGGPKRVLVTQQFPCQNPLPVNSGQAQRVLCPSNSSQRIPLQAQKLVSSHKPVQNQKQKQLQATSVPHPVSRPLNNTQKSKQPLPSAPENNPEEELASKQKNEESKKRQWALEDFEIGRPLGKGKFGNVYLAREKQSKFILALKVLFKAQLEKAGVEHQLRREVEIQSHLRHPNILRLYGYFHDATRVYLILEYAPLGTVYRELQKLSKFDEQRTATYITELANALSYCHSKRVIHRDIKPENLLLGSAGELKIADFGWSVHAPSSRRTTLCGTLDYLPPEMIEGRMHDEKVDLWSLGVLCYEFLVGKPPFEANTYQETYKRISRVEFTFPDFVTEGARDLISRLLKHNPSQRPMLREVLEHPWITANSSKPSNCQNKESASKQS
The following applies: at 0.1 µM.

In experiment [11] the target is T3, Aurora kinase A (Homo sapiens). To be noted: at 1 µM.
Experiment [12] has as its target Aurora kinase B (Homo sapiens) (UniProt Q96GD4). The following applies: at 0.1 µM.
Experiment [13] has the same target. To be noted: at 1 µM.
Experiment [14] concerns the target T4, Aurora kinase C (Homo sapiens) (UniProt Q9UQB9).
T4 sequence (whole entry): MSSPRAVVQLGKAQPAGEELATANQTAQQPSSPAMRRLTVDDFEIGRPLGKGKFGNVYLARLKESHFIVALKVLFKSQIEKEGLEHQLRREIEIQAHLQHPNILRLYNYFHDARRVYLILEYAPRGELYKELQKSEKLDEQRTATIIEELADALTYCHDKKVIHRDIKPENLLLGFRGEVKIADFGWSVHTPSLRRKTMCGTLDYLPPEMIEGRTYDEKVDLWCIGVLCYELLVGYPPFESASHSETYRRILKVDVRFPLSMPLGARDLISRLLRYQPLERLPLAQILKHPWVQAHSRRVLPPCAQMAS
The following applies: at 0.1 µM.

Experiment [15] concerns the target T4, Aurora kinase C (Homo sapiens). The following applies: at 1 µM.
Experiment [16] has as its target Serine/threonine-protein kinase 10 (Homo sapiens) (UniProt O94804). The following applies: at 0.1 µM.
Experiment [17] shares this target. To be noted: at 1 µM.
Experiment [18] concerns the target T5, Mitogen-activated protein kinase kinase kinase kinase 2 (Homo sapiens) (UniProt Q12851).
T5 sequence (whole entry): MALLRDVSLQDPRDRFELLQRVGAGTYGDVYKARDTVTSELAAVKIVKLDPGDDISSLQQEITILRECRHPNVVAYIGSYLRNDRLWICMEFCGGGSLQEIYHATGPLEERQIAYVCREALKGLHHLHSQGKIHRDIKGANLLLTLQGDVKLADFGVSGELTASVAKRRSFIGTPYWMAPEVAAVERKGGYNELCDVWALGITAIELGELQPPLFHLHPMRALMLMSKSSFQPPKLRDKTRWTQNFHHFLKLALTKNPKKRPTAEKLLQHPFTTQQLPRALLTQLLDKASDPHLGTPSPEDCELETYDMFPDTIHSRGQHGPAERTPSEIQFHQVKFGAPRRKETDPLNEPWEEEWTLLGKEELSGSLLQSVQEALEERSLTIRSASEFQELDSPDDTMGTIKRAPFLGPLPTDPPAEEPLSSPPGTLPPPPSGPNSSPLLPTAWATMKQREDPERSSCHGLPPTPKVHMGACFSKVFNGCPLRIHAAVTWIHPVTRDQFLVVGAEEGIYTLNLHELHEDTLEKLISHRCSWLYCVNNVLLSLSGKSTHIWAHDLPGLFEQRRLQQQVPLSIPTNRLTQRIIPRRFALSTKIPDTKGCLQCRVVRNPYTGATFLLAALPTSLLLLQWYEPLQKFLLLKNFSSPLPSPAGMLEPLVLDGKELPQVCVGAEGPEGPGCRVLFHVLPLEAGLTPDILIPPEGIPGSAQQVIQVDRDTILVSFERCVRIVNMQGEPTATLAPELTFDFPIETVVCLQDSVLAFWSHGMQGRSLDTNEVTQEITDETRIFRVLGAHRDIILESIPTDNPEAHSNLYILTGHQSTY
The following applies: at 0.1 µM.

The target of experiment [19] is T5, Mitogen-activated protein kinase kinase kinase kinase 2 (Homo sapiens). To be noted: at 1 µM.
Experiment [20] addresses Mitogen-activated protein kinase kinase kinase kinase 4 (Homo sapiens) (UniProt O95819). To be noted: at 0.1 µM.

Chain of Aurora kinase B (Homo sapiens) (Q96GD4 whole entry): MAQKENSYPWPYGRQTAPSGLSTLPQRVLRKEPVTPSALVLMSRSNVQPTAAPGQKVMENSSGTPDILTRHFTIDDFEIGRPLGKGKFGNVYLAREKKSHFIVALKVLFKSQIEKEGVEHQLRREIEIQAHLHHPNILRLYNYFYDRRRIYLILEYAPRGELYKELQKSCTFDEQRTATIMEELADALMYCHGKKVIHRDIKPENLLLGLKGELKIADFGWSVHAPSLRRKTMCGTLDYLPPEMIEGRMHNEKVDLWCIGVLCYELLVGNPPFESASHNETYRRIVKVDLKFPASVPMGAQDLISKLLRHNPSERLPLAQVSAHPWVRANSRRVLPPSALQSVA
Chain of BDNF/NT-3 growth factors receptor (Homo sapiens) (Q16620 32-822 limits assumed): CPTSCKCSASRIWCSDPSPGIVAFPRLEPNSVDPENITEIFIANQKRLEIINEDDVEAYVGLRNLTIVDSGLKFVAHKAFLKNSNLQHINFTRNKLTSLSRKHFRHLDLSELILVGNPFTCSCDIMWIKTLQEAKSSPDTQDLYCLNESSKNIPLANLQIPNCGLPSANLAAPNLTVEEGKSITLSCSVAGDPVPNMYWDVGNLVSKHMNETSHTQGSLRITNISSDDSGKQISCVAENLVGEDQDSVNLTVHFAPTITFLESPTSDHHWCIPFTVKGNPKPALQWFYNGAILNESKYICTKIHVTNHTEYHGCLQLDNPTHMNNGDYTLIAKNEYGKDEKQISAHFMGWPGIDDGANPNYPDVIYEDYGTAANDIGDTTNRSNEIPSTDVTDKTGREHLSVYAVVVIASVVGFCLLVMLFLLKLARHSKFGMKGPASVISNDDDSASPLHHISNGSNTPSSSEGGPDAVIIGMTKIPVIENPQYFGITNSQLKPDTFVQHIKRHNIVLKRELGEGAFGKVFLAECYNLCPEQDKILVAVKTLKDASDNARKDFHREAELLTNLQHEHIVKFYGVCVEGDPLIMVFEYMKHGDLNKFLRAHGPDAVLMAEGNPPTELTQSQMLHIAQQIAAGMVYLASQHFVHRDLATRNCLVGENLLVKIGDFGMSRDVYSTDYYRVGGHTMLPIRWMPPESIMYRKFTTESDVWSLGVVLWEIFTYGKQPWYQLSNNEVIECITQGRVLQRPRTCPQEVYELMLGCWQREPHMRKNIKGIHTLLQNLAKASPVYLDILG
Chain of Serine/threonine-protein kinase 10 (Homo sapiens) (O94804 whole entry, looked up): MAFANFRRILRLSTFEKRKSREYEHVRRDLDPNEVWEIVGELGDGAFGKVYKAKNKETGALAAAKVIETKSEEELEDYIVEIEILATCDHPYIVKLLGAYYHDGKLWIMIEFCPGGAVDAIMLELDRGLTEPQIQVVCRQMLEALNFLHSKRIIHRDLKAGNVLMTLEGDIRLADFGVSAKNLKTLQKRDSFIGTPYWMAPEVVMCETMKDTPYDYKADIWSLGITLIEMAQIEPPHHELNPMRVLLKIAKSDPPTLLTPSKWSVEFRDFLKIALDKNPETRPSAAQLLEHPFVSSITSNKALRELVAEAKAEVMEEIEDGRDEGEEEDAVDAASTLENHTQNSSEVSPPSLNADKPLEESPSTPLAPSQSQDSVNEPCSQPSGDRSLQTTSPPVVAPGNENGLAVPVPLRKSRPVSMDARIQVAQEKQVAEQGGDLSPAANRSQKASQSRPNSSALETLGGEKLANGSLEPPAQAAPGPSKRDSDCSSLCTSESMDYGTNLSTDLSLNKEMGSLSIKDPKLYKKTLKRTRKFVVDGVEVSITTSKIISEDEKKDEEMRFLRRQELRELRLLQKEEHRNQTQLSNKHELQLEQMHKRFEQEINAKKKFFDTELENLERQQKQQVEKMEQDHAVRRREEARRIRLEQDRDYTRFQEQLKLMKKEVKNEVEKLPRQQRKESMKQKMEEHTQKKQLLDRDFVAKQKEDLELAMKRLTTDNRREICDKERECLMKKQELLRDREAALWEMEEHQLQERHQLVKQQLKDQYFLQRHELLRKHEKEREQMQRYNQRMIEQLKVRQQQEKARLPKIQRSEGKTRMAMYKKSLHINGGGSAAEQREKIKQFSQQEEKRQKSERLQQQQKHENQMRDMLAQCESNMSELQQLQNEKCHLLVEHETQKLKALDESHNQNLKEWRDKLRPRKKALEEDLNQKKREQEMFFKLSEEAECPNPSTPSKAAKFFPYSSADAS
Chain of High affinity nerve growth factor receptor (Homo sapiens) (P04629 33-796 limits assumed): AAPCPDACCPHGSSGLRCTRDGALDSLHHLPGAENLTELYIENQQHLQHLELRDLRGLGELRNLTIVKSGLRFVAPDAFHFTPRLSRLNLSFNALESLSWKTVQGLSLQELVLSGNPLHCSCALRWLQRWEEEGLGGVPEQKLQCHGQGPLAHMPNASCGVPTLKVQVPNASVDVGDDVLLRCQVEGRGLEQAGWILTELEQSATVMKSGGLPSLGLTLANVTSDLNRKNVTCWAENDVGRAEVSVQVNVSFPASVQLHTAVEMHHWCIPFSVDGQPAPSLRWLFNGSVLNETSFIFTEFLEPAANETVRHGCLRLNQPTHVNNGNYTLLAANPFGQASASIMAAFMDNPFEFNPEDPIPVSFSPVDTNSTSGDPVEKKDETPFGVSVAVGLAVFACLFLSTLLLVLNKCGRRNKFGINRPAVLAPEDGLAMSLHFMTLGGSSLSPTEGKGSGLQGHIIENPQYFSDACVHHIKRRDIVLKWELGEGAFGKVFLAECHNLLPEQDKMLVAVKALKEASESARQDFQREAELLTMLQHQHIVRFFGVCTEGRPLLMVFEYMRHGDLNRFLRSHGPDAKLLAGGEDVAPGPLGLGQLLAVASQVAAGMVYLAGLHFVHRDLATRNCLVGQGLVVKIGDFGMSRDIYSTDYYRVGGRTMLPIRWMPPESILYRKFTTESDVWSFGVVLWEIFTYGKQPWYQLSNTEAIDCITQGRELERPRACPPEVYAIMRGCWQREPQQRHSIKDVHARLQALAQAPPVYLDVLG

With `Cc1ccc(C(=O)NC2CCC2)cc1-c1ccc(C(=O)NCC2CC2)cc1`, the inhibition in experiment [1] stood at 3.19%; in [2], 1.02%; in experiment [3] it was 1.56%; in experiment [4] it was 2.08%; in [5] it was 1.92%; in [6], 2.58%. For the same molecule, the inhibition in [7] was 3.4%; in experiment [8], -0.8%; in experiment [9], 9.27%; in [10] it was 2.11%; in [11], 7.83%; in experiment [12], 0.48%. Besides, the inhibition was 5.72% in [13]; 0.47% in experiment [14]; 7.37% in experiment [15]; 2.19% in experiment [16]; 6.8% in experiment [17]; 0.91% in experiment [18]. The inhibition was 0.04% in experiment [19] and 3.19% in experiment [20].

With `Fc1ccc(-c2c(-c3ccncc3)nc3n2CCS3)cc1`, the inhibition is -0.43% in experiment [1]; 1.79% in experiment [2]; -0.01% in [3]; 3.54% in experiment [4]; 1.8% in experiment [5]; -1.56% in experiment [6]. Besides, the inhibition in experiment [7] is 0.44%; in [8] it was -0.68%; in [9], 4.17%; in experiment [10], -2.71%; in [11] it was 2.75%; in experiment [12] it was -0.21%. The inhibition in experiment [13] is 1.83%; in [14], -4.05%; in experiment [15], -8.58%; in experiment [16], -1.08%; in experiment [17], 7.95%; in experiment [18], 1.02%. Moreover, the inhibition is 3.03% in [19] and 4.23% in experiment [20].

For the molecule `Cc1ccc(NC(=O)c2ccoc2)cc1-c1ccc(C(=O)NCC2CC2)cc1`, the inhibition in experiment [1] was 1.15%; in [2], 2.58%; in [3] it was 1.82%; in [4], 2.37%; in experiment [5], 0.07%; in [6], -0.38%. The inhibition was 2.18% in experiment [7]; -3.59% in [8]; 4.41% in [9]; 2.28% in experiment [10]; 2.57% in experiment [11]; 1.19% in experiment [12]. Moreover, the inhibition in experiment [13] was 4.85%; in experiment [14] it was 1.82%; in experiment [15], 1%; in experiment [16], 2.73%; in experiment [17], 5.18%; in experiment [18], -0.94%. Moreover, the inhibition in experiment [19] came out at 0.39%; in experiment [20] it was 0.77%.

In the case of `O=C(Nc1n[nH]c2cc(-c3cc(F)ccc3F)ccc12)C1CC1`, the inhibition in experiment [1] was determined as 8.4%; in experiment [2] it was 3.77%; in experiment [3], 8.07%; in [4], 3.77%; in experiment [5], 14%; in experiment [6], 2.25%. The inhibition was 0.99% in experiment [7]; -1% in [8]; 9.7% in experiment [9]; 2.63% in [10]; 18.1% in experiment [11]; 2.4% in [12]. For the same molecule, the inhibition amounted to 6.93% in experiment [13]; 0.12% in [14]; 8.07% in experiment [15]; 4.84% in experiment [16]; 13.1% in experiment [17]; 0.39% in experiment [18]. Moreover, the inhibition stood at 5.06% in experiment [19] and 16.4% in [20].
